The test system of the test is MILI (PIWIL2) piRISC loaded with L1MC piRNA (26 nt). In words: pre-steady-state target cleavage rate (min^-1); guide: L1MC piRNA 5'p-UAACUAAAUACUAUGCAAGCUGUAGG; MIWI and MILI are mouse PIWI proteins and EfPiwi is from a freshwater sponge; tags in brackets are library labels; higher = faster piRNA-guided slicing of the target. Summed up:
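The pre-steady-state cleavage rate was obtained by Cleave-'n-Seq with a burst-and-steady-state fit. A transcribed, DNA-blocked target RNA library (0.1 nM) was mixed with 1 nM active affinity-purified piRISC carrying one synthetic guide, with or without 500 nM GTSF1 partner protein, in HEPES–potassium acetate buffer at 33 °C for 0–8 or 0–960 min. Uncleaved targets were sequenced and normalised to depth and to weakly complementary targets, with three trials pooled and k3 capped at 0.0001 min^-1.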

Setting [1] is: auxiliary factor: 500 nM mouse GTSF1.
Setting [2] is: auxiliary factor: none (no GTSF1).

± gives the standard deviation.

Consider 55 sequences from the supplement of paper PMC10338343.

Regarding UCCUGGAUGUCCUUGAAUAGUAUUUAGUUA, the “pre-steady-state target cleavage rate” value runs as follows: under setting [1], 0.122 ± 0.023; under setting [2], 0.011 ± 0.0029.

Turning to UCCUGGAUCAGCAAGCAUAGUAUUUAGUAA, the “pre-steady-state target cleavage rate” value under setting [1] was determined as 0.196 ± 0.016 and the “pre-steady-state target cleavage rate” value under setting [2] was determined as 0.00292 ± 0.0028.

Turning to UCCUGGUACAGGUUGCAUAGUAAUUAGUUA, the “pre-steady-state target cleavage rate” value was 0.325 ± 0.041 under setting [1] and 0.00664 ± 0.0029 under setting [2].

Consider UCCUCCUACAGCUUGCAUACUAUUUAGUUA, for which the “pre-steady-state target cleavage rate” value reads like this: under setting [1], 0.088 ± 0.013; under setting [2], 0.00383 ± 0.0021.

In the case of UCCUGGUACAGACUUGCAUAGUAUUUAGUUA, the “pre-steady-state target cleavage rate” value under setting [1] was determined as 0.228 ± 0.042 and the “pre-steady-state target cleavage rate” value under setting [2] was 0.00755 ± 0.0044.

UCCUGGUACAGCUUGGAAAGUAUUUAGUUA: the “pre-steady-state target cleavage rate” value under setting [1] stood at 0.111 ± 0.014 and the “pre-steady-state target cleavage rate” value under setting [2] turned out to be 0.00903 ± 0.0035.

With UCCUGGAUGUCCUUGCAAAGUAUUUAGUUA, the “pre-steady-state target cleavage rate” value by setting is: under setting [1], 0.0392 ± 0.0098; under setting [2], 0.00687 ± 0.002.

UCCUGGAUGUCGAUGCAUAGUAUGUUAGUUA: the “pre-steady-state target cleavage rate” value by setting is: under setting [1], 0.0347 ± 0.0076; under setting [2], 0.00559 ± 0.0031.

With UCCUGGAUGAGCUUGCUUUGUAUUUAGUUA, the “pre-steady-state target cleavage rate” value under setting [1] was 0.0408 ± 0.01 and the “pre-steady-state target cleavage rate” value under setting [2] turned out to be 0.00403 ± 0.0028.

For the sequence UCCUGGAUGUCCUGUGCAUAGUAUUUAGUUA, the “pre-steady-state target cleavage rate” value is, setting by setting: under setting [1], 0.0823 ± 0.025; under setting [2], 0.0123 ± 0.0036.

UCCUGGAUCAGCUUGCAUUGUAUUUUGUUA: the “pre-steady-state target cleavage rate” value turned out to be 0.1 ± 0.019 under setting [1] and 0.00344 ± 0.0026 under setting [2].

With UCCUGGAUGAGGUUGCAAAGUAUUUAGUUA, the “pre-steady-state target cleavage rate” value under setting [1] was 0.0323 ± 0.0068 and the “pre-steady-state target cleavage rate” value under setting [2] stood at 0.00826 ± 0.0022.

Regarding UCCUGGUACAGCAUCCAUAGUAUUUAGUUA, the “pre-steady-state target cleavage rate” value by setting is: under setting [1], 0.262 ± 0.077; under setting [2], 0.00374 ± 0.0027.

Regarding UCCUGGAUGUGCUUGCAUAGUUAUUAGUUA, the “pre-steady-state target cleavage rate” value is, setting by setting: under setting [1], 0.00903 ± 0.0055; under setting [2], 0.00639 ± 0.0025.

Take UCCUGGAUGUGCUAGGAUAGUAUUUAGUUA: the “pre-steady-state target cleavage rate” value is 0.103 ± 0.014 under setting [1] and 0.00564 ± 0.0022 under setting [2].

Consider UCCUGGUACAGCUUGCUAAGUAUUUAGUUA, for which the “pre-steady-state target cleavage rate” value was found to be 0.123 ± 0.015 under setting [1] and 0.00432 ± 0.0026 under setting [2].

Take UCCUGGAUGUCGAUGCAUAGUAUUUAGGUUA: the “pre-steady-state target cleavage rate” value runs as follows: under setting [1], 0.0911 ± 0.016; under setting [2], 0.00466 ± 0.0031.

On to UCCUGGUUCAGCUUGCAUAGUAUUUUGUUA, for which the “pre-steady-state target cleavage rate” value runs as follows: under setting [1], 0.16 ± 0.03; under setting [2], 0.00444 ± 0.0036.

As to UCCUGGAUCUGCUUGCAUAGUAUUUUGUUA, the “pre-steady-state target cleavage rate” value under setting [1] was found to be 0.092 ± 0.015 and the “pre-steady-state target cleavage rate” value under setting [2] was 0.00429 ± 0.0026.

For the sequence UCCUGGAACAGCUUCGUUAGUAUUUAGUUA, the “pre-steady-state target cleavage rate” value runs as follows: under setting [1], 0.181 ± 0.013; under setting [2], 0.00414 ± 0.0022.

In the case of UCCUGGAUGUGCUGGCAUAGUAUUUAGUUA, the “pre-steady-state target cleavage rate” value turned out to be 0.118 ± 0.012 under setting [1] and 0.0112 ± 0.0037 under setting [2].

In the case of UCCUGGAACGGCUUGCAUAGUAUUUAGUUA, the “pre-steady-state target cleavage rate” value amounted to 0.259 ± 0.017 under setting [1] and 0.0129 ± 0.0024 under setting [2].

As to UCCUGGAUGUCGAUGCAUAGUAUUUAGUA, the “pre-steady-state target cleavage rate” value runs as follows: under setting [1], 0.0708 ± 0.011; under setting [2], 0.00401 ± 0.0022.

As for UCCUGCAACAGCUUGCAUAGUAUAUAGUUA, the “pre-steady-state target cleavage rate” value is 0.36 ± 0.038 under setting [1] and 0.00582 ± 0.0026 under setting [2].

For UCCUGGAUGUCCAUGGAUAGUAUUUAGUUA, the “pre-steady-state target cleavage rate” value under setting [1] was 0.0252 ± 0.0073 and the “pre-steady-state target cleavage rate” value under setting [2] amounted to 0.00317 ± 0.0025.

On to UCCUGGAUCAGCUUGCUUAGUAUUUAGUAA, for which the “pre-steady-state target cleavage rate” value came out at 0.218 ± 0.012 under setting [1] and 0.00347 ± 0.0021 under setting [2].

As to UCCUGGAUGUCGAAGCAUAGUGUUUAGUUA, the “pre-steady-state target cleavage rate” value by setting is: under setting [1], 0.0115 ± 0.0044; under setting [2], 0.00454 ± 0.0019.

As to UCCUGGAUGUCCUUACAUAGUAUUUAGUUA, the “pre-steady-state target cleavage rate” value by setting is: under setting [1], 0.0839 ± 0.012; under setting [2], 0.00844 ± 0.002.

Take UCCUGGAUGAGCUUGCAUAGAUUUUAGUUA: the “pre-steady-state target cleavage rate” value runs as follows: under setting [1], 0.0099 ± 0.0044; under setting [2], 0.00304 ± 0.0029.

As to UCCUGGAACAGUUGCAUAGUAUUUAGUUA, the “pre-steady-state target cleavage rate” value by setting is: under setting [1], 0.2 ± 0.014; under setting [2], 0.00668 ± 0.0022.

Consider UCCUGGAUCAGCUUGCUUAGUAUUUACUUA, for which the “pre-steady-state target cleavage rate” value worked out at 0.203 ± 0.025 under setting [1] and 0.00642 ± 0.0022 under setting [2].

On to UCCUGGUACACCAUGCAUAGUAUUUAGUUA, for which the “pre-steady-state target cleavage rate” value reads like this: under setting [1], 0.176 ± 0.033; under setting [2], 0.0052 ± 0.0033.

Consider UCCUCCUACAGCUUGAUAGUAUUUAGUUA, for which the “pre-steady-state target cleavage rate” value under setting [1] worked out at 0.147 ± 0.014 and the “pre-steady-state target cleavage rate” value under setting [2] was determined as 0.00404 ± 0.0022.

Consider UCCUGGAUCAGCUUGCAUAGUUAUUAGUUA, for which the “pre-steady-state target cleavage rate” value is, setting by setting: under setting [1], 0.0248 ± 0.01; under setting [2], 0.00466 ± 0.0024.

In the case of UCCUGGUACAGCUAGCAUAGUAUAUAGUUA, the “pre-steady-state target cleavage rate” value stood at 0.183 ± 0.026 under setting [1] and 0.00329 ± 0.0024 under setting [2].

With UCCUGGUACAGCUUGCAUAGAAAUUAGUUA, the “pre-steady-state target cleavage rate” value came to 0.0374 ± 0.011 under setting [1] and 0.00311 ± 0.0031 under setting [2].

Regarding UCCUGGAUGUCCUUGGAUAGUAUUAAGUUA, the “pre-steady-state target cleavage rate” value was 0.207 ± 0.037 under setting [1] and 0.00484 ± 0.0024 under setting [2].

Take UCCUGGAUCAGCAUGGAUAGUAUUUAGUUA: the “pre-steady-state target cleavage rate” value reads like this: under setting [1], 0.19 ± 0.0097; under setting [2], 0.0106 ± 0.0024.

UCCUGGAUCAGCUUGGAUAGUUUUUAGUUA: the “pre-steady-state target cleavage rate” value runs as follows: under setting [1], 0.0521 ± 0.0089; under setting [2], 0.00364 ± 0.0024.

On to UCCUGGAUGUCGUUGCAAAGUAUUUAGUUA, for which the “pre-steady-state target cleavage rate” value worked out at 0.0181 ± 0.0047 under setting [1] and 0.00739 ± 0.0022 under setting [2].

As for UCCUGGAUGUCCUUGCAAAGUAUAUAGUUA, the “pre-steady-state target cleavage rate” value is, setting by setting: under setting [1], 0.0544 ± 0.014; under setting [2], 0.00539 ± 0.002.

Consider UCCUGCUACAGCUUGCAUAGAUAUUUAGUUA, for which the “pre-steady-state target cleavage rate” value was 0.0121 ± 0.005 under setting [1] and 0.00419 ± 0.0019 under setting [2].

As for UCCUGGAUGAGCUAGCAUAGUAUAUAGUUA, the “pre-steady-state target cleavage rate” value under setting [1] was 0.242 ± 0.034 and the “pre-steady-state target cleavage rate” value under setting [2] was found to be 0.0046 ± 0.0022.

As for UCCUGGAUCAGGUUGCAUAGUAAUUAGUUA, the “pre-steady-state target cleavage rate” value worked out at 0.152 ± 0.015 under setting [1] and 0.00739 ± 0.0017 under setting [2].

Turning to UCCUGGUACAGCAAGCAUAGUAUUUAGUAA, the “pre-steady-state target cleavage rate” value stood at 0.239 ± 0.029 under setting [1] and 0.00526 ± 0.0023 under setting [2].

As to UCCUGGUACAGCUUGGUAAGUAUUUAGUAA, the “pre-steady-state target cleavage rate” value is, setting by setting: under setting [1], 0.18 ± 0.034; under setting [2], 0.00367 ± 0.0027.

Take UCCUGGAUGUCCUUGCAUAGUAUAUUAGUUA: the “pre-steady-state target cleavage rate” value is, setting by setting: under setting [1], 0.188 ± 0.034; under setting [2], 0.00666 ± 0.0032.

Regarding UCCUGGAUCAGCUUGCAUAGUAUUUAGAUA, the “pre-steady-state target cleavage rate” value under setting [1] came out at 0.114 ± 0.013 and the “pre-steady-state target cleavage rate” value under setting [2] was 0.00393 ± 0.0016.

For the sequence UCCUGGAUGACCUUGCAUAGUAUUAAGUUA, the “pre-steady-state target cleavage rate” value is 0.141 ± 0.022 under setting [1] and 0.00338 ± 0.0027 under setting [2].

Consider UCCUGGUACAGCUUGCUAGUAUUUAGUUA, for which the “pre-steady-state target cleavage rate” value is, setting by setting: under setting [1], 0.0128 ± 0.0057; under setting [2], 0.00634 ± 0.002.

Take UCCUCCUACAGCUUGCAUUGAAUUUAGUUA: the “pre-steady-state target cleavage rate” value amounted to 0.0267 ± 0.008 under setting [1] and 0.00236 ± 0.0021 under setting [2].

Regarding UCCUCCUACUGCUUGCAUUGUAUUUAGUUA, the “pre-steady-state target cleavage rate” value stood at 0.212 ± 0.013 under setting [1] and 0.00808 ± 0.0019 under setting [2].

For UCCUGGAUGAGCUUGCAAGUAUUUAGUUA, the “pre-steady-state target cleavage rate” value by setting is: under setting [1], 0.0177 ± 0.0056; under setting [2], 0.00379 ± 0.0026.

With UCCUGGAUGUGCUUGCGUAGUAUUUAGUUA, the “pre-steady-state target cleavage rate” value was found to be 0.0451 ± 0.013 under setting [1] and 0.0145 ± 0.0037 under setting [2].

For UCCUGGAUGUGCUUGCAAAGUAUUUACUUA, the “pre-steady-state target cleavage rate” value by setting is: under setting [1], 0.0114 ± 0.0052; under setting [2], 0.00362 ± 0.0028.
